Measured values: PubChem BioAssay (Tox21)
Several values for one entry are separate records, joined by “and”; a condition that tells them apart may be missing. Equal values may be shown once. Results filed as inconclusive are left out. A call without a number means that no potency is given here. Unmarked numbers belong to inactive results. Activity calls are given as the source filed them. Calls come from the whole dose curve; as a rule, active = well fitted cell-killing curve with a large enough effect in the repeat runs (not every such curve was filed as active); inconclusive = weak or mixed curves, or effect the other way; inactive = no such curve, though single readings can be large or run the other way.

Test: qHTS assay to identify small molecule antagonists of the estrogen related receptor signaling pathway with the pleiotropic PPARgamma coactivator (PGC) from Tox21 10K library - cell viability counter screen (AID 1224840); note: nearly all actives have a fitted effect of over 40% in size
Details: PGC/ERR reporter cells viability, CellTiter-Fluor, 17.5 h; series mostly up to 92.4 µM; viability change, negative = cytotoxic: at the top concentration
Text: National Center for Advancing Translational Sciences [NCATS]
NIH Chemical Genomics Center [NCGC]
U.S. Environmental Protection Agency [EPA]
National Institutes of Environmental Health Sciences [NIEHS]
National Toxicology Program [NTP]
U.S. Food and Drug Administration [FDA]
Estrogen related receptors (ERRs), the first orphan nuclear receptors discovered, play an important role in the control of cellular energy metabolism. ERRs are required for high-energy production in response to the environmental challenges. The pleiotropic PPARgamma coactivator (PGC) is a major partner of ERR and a key regulator in energy homeostasis. Together they have been implicated in the etiology of metabolic disorders such as Type 2 diabetes and metabolic syndrome. ERR-alpha was also identified as an adverse marker for breast cancer progression; ERR-alpha-positive tumors have a poor prognosis. To screen and to identify environmental compounds that perturb the ERR and PGC/ERR signaling pathways could provide valuable information for potential therapeutic or preventive measures in the treatment of metabolic disease. To differentiate true PGC/ERR antagonists or agonist from cytotoxic substances, the assay is multiplexed with cell viability assay.
Tox21 Assay Protocol Summary:
The PGC/ERR cells were dispensed at 2,000 cells/5 ul/well in 1536-well white plates using a Multidrop dispenser. After the assay plates were incubated at a 37 C/5% CO2 incubator for 6 hours, 23 nL of compounds dissolved in DMSO, positive and negative controls or DMSO only was transferred to the assay plate by a pin tool. The plates were incubated at 37 C for 17.5 hours. 1 ul/well of CellTiter-Fluor reagent was added into the assay plates using a Flying Reagent Dispenser. After 30-minute incubation at 37 C/5% CO2, the fluorescence intensity in the plates was measured using a ViewLux plate reader.
Potency is the fitted concentration of half-maximal effect.

Structure (SMILES) | Potency | viability change, negative = cytotoxic
NC(=O)c1cccnc1 | inactive | 
CCCCNC(=O)NS(=O)(=O)c1ccc(C)cc1 | inactive | 
O=C1NS(=O)(=O)c2ccccc21 | inactive | 
COc1ccc2c(c1)c(CC(=O)O)c(C)n2C(=O)c1ccc(Cl)cc1 | inactive | 
O=C1O[C@H]([C@@H](O)CO)C(O)=C1O | inactive | 
C1CCC(C(CC2CCCCN2)C2CCCCC2)CC1 (stereo not given) | 29.8 µM (active) | 
NC(CO)(CO)CO | inactive | 
CCN(CC)C(=O)c1cccc(C)c1 | inactive | 
Cc1c(C(=O)O)c(O)cc2c1C(=O)c1c(O)c([C@@H]3O[C@H](CO)[C@@H](O)[C@H](O)[C@H]3O)c(O)c(O)c1C2=O |  | -15.5% [at 42.5 µM]
O=c1[nH]cnc2c1ncn2[C@H]1CC[C@@H](CO)O1 | inactive | 
CCc1nc(N)nc(N)c1-c1ccc(Cl)cc1 |  | -0.687% [at 42.5 µM]
Cc1ccc(S(=O)(=O)O)cc1 | inactive | 
CCCc1cc(=O)[nH]c(=S)[nH]1 | inactive | 
CN(C)C(=S)SC(=S)N(C)C | 1.25 µM (active) and 1.37 µM (active) and 1.68 µM (active) | 
F[B-](F)(F)F | inactive | 
NC1CCCCC1 | inactive | 
Cn1c(=O)c2c(ncn2C)n(C)c1=O | inactive | 
CC(C)C(=O)Nc1ccc([N+](=O)[O-])c(C(F)(F)F)c1 | inactive | 
C=C(C)C(=O)OCC(C)O (stereo not given) | inactive | 
COc1ccc(OC(F)(F)F)cc1CN[C@H]1CCCN[C@H]1c1ccccc1 | 54.5 µM (active) | 

Structure (SMILES) | Potency | viability change, negative = cytotoxic
NS(=O)(=O)O | inactive | 
OC[C@H]1O[C@H](O[C@]2(CCl)O[C@H](CCl)[C@@H](O)[C@@H]2O)[C@H](O)[C@@H](O)[C@H]1Cl | inactive | 
CC(=O)CCC(=O)O | inactive | 
CC(C)NCC(O)c1ccc(O)c(O)c1 (stereo not given) | inactive | 
CCCCCCCC(=O)OCC(COC(=O)CCCCCCC)OC(=O)CCCCCCC | inactive | 
O=C(Nc1ncc([N+](=O)[O-])s1)c1cccs1 |  | -26.5% [at 42.5 µM]
CN1CCC[C@H]1c1cccnc1 | inactive | 
CCCCOC(=O)c1ccc(O)cc1 | inactive | 
Nc1c2c(nc3ccccc13)CCCC2 |  | 16.8% [at 42.5 µM]
Nc1ccc(S(N)(=O)=O)cc1 | inactive | 
CCCCCCCCCCCC[N+](C)(C)Cc1ccccc1 | 60 µM (active) and 41.9 µM (active) | 
CN1CCc2cccc3c2[C@H]1Cc1ccc(O)c(O)c1-3 | 30.9 µM (active) and 22.8 µM (active) | 
Cc1cc(=O)oc2cc(O)ccc12 | inactive | 
CCOC(N)=O | inactive | 
CCCCC(CC)C(=O)O (stereo not given) | inactive | 
CN(C)C(=O)Nc1ccc(Cl)c(Cl)c1 | inactive | 
CC(C)c1c(C(=O)Nc2ccccc2)c(-c2ccccc2)c(-c2ccc(F)cc2)n1CC[C@@H](O)C[C@@H](O)CC(=O)O | inactive | 
O=C(O)c1ccccc1 | inactive | 
CNNCc1ccc(C(=O)NC(C)C)cc1 | inactive | 
COc1ccc(C(Cl)=C(c2ccc(OC)cc2)c2ccc(OC)cc2)cc1 | inactive | 
